Measured values: PubChem BioAssay AID1159580 (chemical genetic matrix, 2015)
Hit rate of the full screen: of about 5,500 compounds, about 2,000 (36%) were called active. Roughly 18% stayed inconclusive and do not appear here. No stated cut-off is given here; in the data, active means normalized growth mostly below about 0.91 (no sharp cut-off); inconclusive means no clear call, values can overlap the other calls; inactive means mostly above about 0.92. The list shows a part of the results.

Assay: chemical genetic growth profiling, strain panel (AID 1159580);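 further: tested at 20 µM; growth read once vehicle control cultures reached saturation at 30 °C; 1 = growth at the plate median or of vehicle wells; lower values mean less growth of the strain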
Settings: S. cerevisiae deletion strains, growth OD

Measured: normalized growth

CN(C)CCc1c[nH]c2ccc(Cn3cncn3)cc12
inactive: locus YHR030C, strain SLT2, active compounds read low 0.92 | locus YHR079C, strain IRE1, active compounds read low 0.928 | locus YJL095W, strain BCK1, active compounds read low 0.961 | locus YJR066W, strain TOR1, active compounds read low 0.914 | locus YLR113W, strain HOG1, active compounds read low 0.918 | locus YNL183C, strain NPR1, active compounds read low 0.926 | locus YOR231W, strain MKK1, active compounds read low 0.928 | locus YPL256C, strain CLN2, active compounds read low 0.936

CC(N)=NCCC[C@H](N)C(=O)O
inactive: locus YAL040C, strain CLN3, active compounds read low 1 | locus YCL061C, strain MRC1 (second series), active compounds read low 1.01 | locus YDR363W, strain ESC2, active compounds read low 1.01 | locus YER002W, strain NOP16, active compounds read low 0.997 | locus YMR263W, strain SAP30, active compounds read low 1.02 | locus YMR307W, strain GAS1, active compounds read low 1.01 | locus YNL175C, strain NOP13, active compounds read low 1.01 | locus YNL197C, strain WHI3, active compounds read low 0.999 | locus YNL224C, strain SQS1, active compounds read low 1 | locus YOR083W, strain WHI5 (second series), active compounds read low 1.02 | locus YPL241C, strain CIN2, active compounds read low 1.01
